Screening results as filed in PubChem.
HT1080 IDH1KD tx – HT-1080 IDH1 knockdown cell toxicity (counter line); HT-1080 IDH1 knockdown viability, ATP luminescence, 48 h; Potency, µM (titrated, usually from 46.1 µM), usual class: cytotoxic; 360,000 tested, 2% active
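HT-1080-IDH1KD cells (IDH1 knocked down), 750/well in RPMI with 5% FBS, treated with compound 48 h at 37 degrees C. Viability by CellTiter-Glo luminescence, normalised to DMSO and no-cell wells; concentration-response curves classed.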
HT1080-NT tox – kills 2HG-producing HT-1080-NT fibrosarcoma cells | 360,000 tested, 1.6% active | AID 686970 | HT-1080-NT fibrosarcoma viability, CellTiter-Glo ATP luminescence, 48 h | Potency, µM (titrated, usually from 46.1 µM), actives largely listed as cytotoxic;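 further: NT is the 2HG producing partner of a matched IDH1 knockdown line; nearly all actives have a fitted effect of over 55% in size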
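Viability of the 2HG-overproducing fibrosarcoma line after 48 hours of compound exposure at 37 degrees C was determined by luminescence with CellTiter-Glo, and concentration-effect curves were then fitted and categorized.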
TDP1 cell noCPT – qHTS for Inhibitors of human tyrosyl-DNA phosphodiesterase 1 (TDP1): qHTS in cells in absence of CPT | DT40 Tdp1-/- hTDP1 cells, no CPT, ATP luminescence, 48 h | 420,000 tested, 15% active | AID 686978, 2013 | Potency, µM (highest dose often 46.2 µM), most hits filed as inhibitors; further: nearly all actives have a fitted effect of over 55% in size
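Readout: luminescence from CellTiter-Glo after 30 min in the dark at RT. Cells: DT40 Tdp1-/- with stable hTDP1, 400/well. Exposure: compounds alone, ≥48 hr, 37 °C.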
IL-1B inflam inh – blocks inflammasome-driven IL-1 beta release | 360,000 tested, 4.7% active | AID 743279 | activity change, % at 57.5 µM | THP-1 LPS/ATP IL-1B secretion, AlphaLISA, 16 h; hits give low values; in the data active means activity change below about -50%; inconclusive means mostly about -30% to -49%
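THP-1 cells pretreated 1 hr with compounds (up to 57.5 uM final), then stimulated with LPS (250 ng/mL final) plus ATP (1.25 mM final); secreted IL-1B measured by AlphaLISA after 16 hr, decreased signal indicating inhibition.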
DT40 TDP1 CPT – DT40-hTDP1 cell growth loss with CPT; chicken DT40 Tdp1-/-;hTDP1 cells + 20 nM CPT, ATP luminescence, 48 h; Potency, µM (titrated, usually from 46.2 µM), actives largely listed as inhibitors; 420,000 tested, 12% active; AID 686979; further: nearly all actives have a fitted effect of over 55% in size
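Chicken DT40 Tdp1-/- cells complemented with human TDP1, 400 cells/well, exposed to compounds plus 20 nM camptothecin for at least 48 h at 37 C; viability read as ATP content by CellTiter-Glo luminescence.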
A number is an active result; n = inactive; u = inconclusive; x = not tested or not shown; [ ] = dose if it differs, or a comment. In the library only some 19% were active in any assay of this set; here they are far more common. Unless noted, the call rests on the fitted dose curve; in most records, active means well fitted curve in the direction sought with a large enough effect; inconclusive means small, poorly fitted or top-dose-only effect, or another doubt; inactive means no such curve, though single readings can be large; an effect the other way counts as inactive or inconclusive.

SMILES	HT1080 IDH1KD tx	HT1080-NT tox	TDP1 cell noCPT	IL-1B inflam inh	DT40 TDP1 CPT
CC1CCN(C(=O)Cn2c(=O)n(CCCCCC(=O)NCc3ccccc3Cl)c(=O)c3sccc32)CC1	x	x	10.3µM	x	u
N=c1c(C(=O)NC2CCCCC2)cc2c(=O)n3ccccc3nc2n1CCc1ccccc1	n	n	20.6µM	n	u
Cc1nnc(N2CCCC(C(=O)NCc3ccccc3F)C2)c2nn(-c3ccccc3)c(C)c12 (configuration not stated)	n	n	n	n	u
CCC(C)n1c(=N)c(C(=O)NC2CCCCC2)cc2c(=O)n3cc(C)ccc3nc21 (configuration not stated)	x	x	n	x	n
CCOc1ccc(C(=O)NCC(c2ccc(Cl)cc2)N2CCCCC2)cc1 (configuration not stated)	x	x	9.2µM	x	7.3µM
CC(C)c1nnc(NC(=O)CCC(=O)N2CCN(c3ccccc3F)CC2)s1	n	n	n	n	n
CC(C)(C)C(=O)N1CCN(c2nc3ccc(Br)cc3s2)CC1	n	n	16µM	n	16µM
Cc1oc(-c2ccc(Cl)cc2)nc1CN1CCCC(C(=O)NCCc2ccc(Cl)cc2)C1 (configuration not stated)	x	x	5.8µM	x	7.3µM
COc1c(Cl)cc(C(=O)Nc2cccc(-c3nc4ccccc4[nH]3)c2)cc1Cl	x	x	23µM	x	u
CCCCCCCC(=O)O[C@H](CC(=O)O)C[N+](C)(C)C	x	x	n	x	n
COc1ccc(NC(=O)CN(c2cc(C)cc(C)c2)S(=O)(=O)c2c(C)n[nH]c2C)cc1	u	u	u	n	29µM
CCCn1c(SCC(=O)Nc2cc(S(=O)(=O)N(C)C)ccc2OC)n[nH]c1=O	n	n	n	n	n
CCCCCC1CC(=O)NC1(C(=O)OCC)C(=O)OCC (configuration not stated)	n	n	n	-64	n
COc1ccc(Nc2cc(C(=O)NCCc3ccccc3)c3ccccc3n2)cc1OC	x	x	n	x	n
Cn1cccc1C(=O)OCC(=O)N1CC(=O)Nc2ccccc21	n	n	n	u	n
CN1CCN(c2ccccc2NC(=O)c2ccc(OCc3ccccc3)cc2)CC1	23µM	u	u	-55	16µM
CCn1c(=N)n(CCOc2ccc(Br)cc2)c2ccccc21	x	x	5.2µM	x	5.8µM
CCCCCCCNC(=O)C1(CC2CC(c3cccc(Br)c3)=NO2)CCN(C(=O)C2(C)CC2)CC1 (configuration not stated)	n	n	16µM	-59	16µM
CCCc1cc(=O)[nH]c(SC(CC)C(=O)Nc2ccccc2C#N)n1 (configuration not stated)	n	n	n	n	n
CC1(C)Cc2c(c(N3CCOCC3)nc3sc4c(NCC5CCCO5)nnnc4c23)CS1 (configuration not stated)	n	n	u	n	n
O=C(CCC1CCCN(C(=O)Cn2cnnn2)C1)NCc1ccc(F)c(F)c1 (configuration not stated)	n	n	u	n	n
CC(C)n1c(=N)c(C(=O)NCc2cccnc2)cc2c(=O)n3ccccc3nc21	x	x	n	x	n
CCCC(CCC)C(=O)NC1CC(=O)N(c2ccc3c(c2)OCCO3)C1 (configuration not stated)	x	x	n	x	n
COc1ccc(CNS(=O)(=O)c2cc3c(cc2Cl)NC(=O)CO3)cc1	n	n	n	n	n
CN(C(=O)OC(C)(C)C)[C@H](Cc1ccccc1)C(=O)N[C@H]1CCCCNC1=O	n	n	n	n	n
SMILES	HT1080 IDH1KD tx	HT1080-NT tox	TDP1 cell noCPT	IL-1B inflam inh	DT40 TDP1 CPT
CCn1cc(CNC(=O)c2ccc3nc(Cc4ccccc4F)oc3c2)cn1	n	n	12µM	u	12µM
O=C(NCC1CCCO1)c1ccc(CSCc2cccc(F)c2)o1 (configuration not stated)	n	n	u	n	n
COc1ccc(C)cc1NCc1ccc(OC)c(C)c1OC	n	n	u	n	u
COc1ccc(C(=O)C2CCCN(Cc3cn(C)nc3-c3ccccc3)C2)cc1F (configuration not stated)	n	n	26µM	n	u
COC(=O)[C@@]12CCCN1[C@H](c1ccc(-c3ccc(OC)cc3)c(OC)c1)[C@H]1C(=O)N(C)C(=O)[C@H]12	n	n	u	n	u
CN1/C(=C\C(=S)NC(=O)c2ccc([N+](=O)[O-])cc2)C(C)(C)c2ccccc21	n	n	23µM	n	16µM
Cc1cc(C)cc(N(CC(=O)NCc2ccco2)S(=O)(=O)c2c(C)noc2C)c1	n	n	n	n	n
O=C(N/N=C/c1cccc2ccccc12)c1n[nH]c2c1CCCC2	1.46µM	1.46µM	4.11µM	n	4.61µM
CCC(C)Nc1nc(C)nc2c1oc1ccccc12 (configuration not stated)	n	n	16µM	n	18µM
O=C(CCS(=O)(=O)c1nc(-c2ccc3c(c2)OCO3)cc(C(F)(F)F)n1)Nc1ccc(F)cc1F	x	x	20.6µM	x	u
OCCCn1c(C2CCCN2c2nc(-c3ccc(Cl)cc3)cs2)nc2cc(Cl)c(N3CCCCC3)cc21 (configuration not stated)	n	n	u	n	u
Cc1nc(NC(=O)C2CC3CCCC(C2)C3=O)sc1C (configuration not stated)	n	n	n	n	n
Cc1cc(C)c(S(=O)(=O)Nc2nnc(CC(C)C)s2)c(C)c1	n	n	n	n	n
NS(=O)(=O)c1cc(-c2nn[nH]n2)c(NCc2cccs2)cc1Cl	x	x	n	x	n
CCOc1cccc2cc(C(=O)NCc3ccc(F)cc3)c(=N)oc12	n	n	23µM	n	u
Cc1cc(Cl)ccc1OCCCC(=O)NO	20.6µM	20.6µM	18.4µM	n	8.2µM
NC(=O)CC(NC(=O)c1ccccc1)c1ccc(NCC2CC2)c([N+](=O)[O-])c1 (configuration not stated)	n	n	u	n	23µM
O=C(Nc1nnc(-c2ccccc2Cl)o1)c1ccc(S(=O)(=O)N2CCCCCC2)cc1	8.2µM	4.1µM	5.8µM	n	4.6µM
CC(NC(=O)Nc1ccc([N+](=O)[O-])cc1)C(c1cccs1)N1CCCC1 (configuration not stated)	n	n	n	n	n
COc1ccc(CNC(=O)c2cc(Nc3ccc(C)cc3C)nc3ccccc23)cc1	x	x	20.6µM	x	18.4µM
CCCn1c2ccccc2c2nnc(SCC(=O)Nc3cc(C)on3)nc21	n	n	u	n	n
Cc1ccc(NC(=O)CCc2c(C)nn(-c3ccc(N4CCCCC4)nn3)c2C)cc1	n	n	n	n	u
Cc1cc(C)c(C#N)c(SCC(=O)C(C)(C)C)n1	n	n	n	n	n
O=C(NCC1CC1)c1cc2c(c(-c3cccc(-c4ccccc4F)c3)n1)[C@H](CCO)N(C(=O)CC1CC1)C2	u	23µM	18µM	n	u
